From ChEMBL document CHEMBL2218924, “A broad activity screen in support of a chemogenomic map for kinase signalling research and drug discovery” (Biochem J, 2013)

These compounds were tested against Calcium/calmodulin-dependent protein kinase type II subunit beta (Homo sapiens) (UniProt Q13554). Settings: at 1 µM.
Sequence of Calcium/calmodulin-dependent protein kinase type II subunit beta (Homo sapiens) (Q13554 whole entry): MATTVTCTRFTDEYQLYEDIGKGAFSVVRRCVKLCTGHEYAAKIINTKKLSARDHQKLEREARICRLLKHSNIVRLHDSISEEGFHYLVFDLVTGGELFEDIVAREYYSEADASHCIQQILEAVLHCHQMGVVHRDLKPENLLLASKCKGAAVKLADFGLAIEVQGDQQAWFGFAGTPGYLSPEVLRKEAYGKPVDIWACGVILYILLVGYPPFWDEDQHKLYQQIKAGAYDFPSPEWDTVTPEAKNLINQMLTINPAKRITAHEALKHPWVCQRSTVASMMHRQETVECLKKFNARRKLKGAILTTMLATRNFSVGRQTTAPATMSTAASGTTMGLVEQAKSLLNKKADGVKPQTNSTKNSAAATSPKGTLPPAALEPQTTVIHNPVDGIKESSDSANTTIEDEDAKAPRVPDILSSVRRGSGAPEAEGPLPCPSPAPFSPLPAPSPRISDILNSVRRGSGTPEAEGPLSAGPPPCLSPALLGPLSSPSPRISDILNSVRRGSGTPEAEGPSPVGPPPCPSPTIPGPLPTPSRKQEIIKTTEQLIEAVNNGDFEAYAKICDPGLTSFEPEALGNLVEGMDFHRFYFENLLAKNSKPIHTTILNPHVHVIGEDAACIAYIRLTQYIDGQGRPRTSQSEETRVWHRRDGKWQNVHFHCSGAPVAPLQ

Compared with NC(=O)Nc1sc(-c2ccc(F)cc2)cc1C(N)=O, Nc1ncnc2[nH]nc(Nc3ccc(F)cc3)c12 is lower in residual activity: 86% for the first, 67% for the second.

Compared with COc1cc2nccc(Oc3ccc(NC(=O)Nc4cc(C)on4)c(Cl)c3)c2cc1OC, CC(C)c1nn(-c2c(Cl)cccc2Cl)c2nc(Cc3ccc(OCCO)cc3)[nH]c(=O)c12 is lower in residual activity: 97% for the first, 91% for the second.

Going from O=c1cc(N2CCOCC2)oc2c1ccc1ccccc12 to O=c1cc(N2CCNCC2)oc2c(-c3ccccc3)cccc12, the residual activity falls from 103% to 91%.

First: CC(C)(C)n1nc(Cc2cccc3ccccc23)c2c(N)ncnc21
Second: Nc1ncnc2c1c(-c1ccc(Oc3ccccc3)cc1)cn2C1CCCC1
The residual activity of the first is higher: 89% for the first, 83% for the second.

Compared with O=C(NC(NC(=S)Nc1ccc(F)c([N+](=O)[O-])c1)C(Cl)(Cl)Cl)C(c1ccccc1)c1ccccc1 (stereo unspecified), CC(C)N(CCC(=O)c1ccc2ccccc2c1)Cc1ccccc1 is lower in residual activity: 91% for the first, 88% for the second.

First: COc1ccc(-c2cnc3c(-c4ccsc4)cnn3c2)cc1
Second: CCCCc1c(-c2ccc(OC)cc2)[nH]c2nccnc12
The residual activity of the first is higher: 93% for the first, 82% for the second.

Going from CCN(CC)CCNC(=O)c1c(C)[nH]c(/C=C2\C(=O)Nc3ccc(Cl)cc32)c1C to O=C1Nc2ccc(Cl)cc2/C1=C/c1cc(Cl)c(O)c(Cl)c1, the residual activity rises from 8% to 69%.

Compared with NCCNc1ncc(C(N)=O)c(Nc2cccc(C(F)(F)F)c2)n1, c1ccc(-c2cnc(Nc3ccc(OCCN4CCCC4)cc3)s2)cc1 is lower in residual activity: 73% for the first, 48% for the second.

First: O=C1NC(=O)C(c2cn(CCCO)c3ncccc23)=C1c1cnccn1
Second: O=C1NC(=O)C(c2cn(CCCn3ccnc3)c3ccccc23)=C1Nc1ccccc1
The residual activity of the first is lower: 75% for the first, 77% for the second.

First: O=C1NC(=O)c2c1c1c3ccccc3[nH]c1n1cncc21
Second: O=C1Cc2c([nH]c3ccc(Br)cc23)-c2ccccc2N1
The residual activity of the first is lower: 22% for the first, 81% for the second.

First: O=C(O)/C=C/c1cc(Br)c(Br)c(Br)c1Br
Second: O=C(CCCc1ccc(-c2ccccc2F)cc1)Nc1ccc(O)cc1
The residual activity of the first is lower: 78% for the first, 100% for the second.

Compared with Cn1sc(=O)n(Cc2ccccc2)c1=O, Cn1c2ccccc2c2c3c(c4c5ccccc5n(CCC#N)c4c21)CNC3=O is lower in residual activity: 92% for the first, 11% for the second.

Compared with COc1ccc2c(c1)c(C1=C(c3c[nH]c4ccccc34)C(=O)NC1=O)cn2CCCN(C)C, Nc1n[nH]c2nc3ccccc3nc12 is lower in residual activity: 80% for the first, 75% for the second.
